Experimental data taken from PubChem BioAssay AID1159580 (chemical genetic matrix, 2015).
In all, about 5,500 compounds went through this assay and about 2,000 (36%) were called active. About 18% were inconclusive and are not listed. Cut-off read from the data, not from the text of the source: active = normalized growth mostly below about 0.91 (no sharp cut-off); inconclusive = no clear call, values can overlap the other calls; inactive = mostly above about 0.92. The list shows a part of the results.

Test: chemical genetic growth profiling, strain panel (AID 1159580);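 note: tested at 20 µM; growth read once vehicle control cultures reached saturation at 30 °C; 1 = growth at the plate median or of vehicle wells; lower values mean less growth of the strain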
Details: S. cerevisiae deletion strains, growth OD

Measured: normalized growth

O=c1ccc2ccc(O)c(O)c2o1
inactive: locus YAL021C, strain ccr4, hits give low values 1.01 | locus YAL026C, strain drs2, hits give low values 1.01 | locus YAL030W, strain snc1, hits give low values 1.01 | locus YAL040C, strain CLN3, hits give low values 0.995 | locus YBL061C, strain skt5, hits give low values 1 | locus YBR009C, strain hhf1, hits give low values 1 | locus YBR023C, strain chs3, hits give low values 1 | locus YBR171W, strain sec66, hits give low values 1 | locus YBR231C, strain swc5, hits give low values 0.98 | locus YBR279W, strain paf1, hits give low values 1.01 | locus YCL011C, strain gbp2, hits give low values 1.03 | locus YCL016C, strain dcc1, hits give low values 0.996 | locus YCL061C, strain MRC1 (second series), hits give low values 0.999 | locus YCL069W, strain vba3, hits give low values 1.01 | locus YCR088W, strain abp1, hits give low values 1.01 | locus YDL005C, strain med2, hits give low values 1 | locus YDL040C, strain nat1, hits give low values 1.01 | locus YDR001C, strain nth1, hits give low values 1.02 | locus YDR069C, strain doa4, hits give low values 0.982 | locus YDR137W, strain rgp1, hits give low values 0.982 | locus YDR150W, strain NUM1, hits give low values 0.998 | locus YDR159W, strain sac3, hits give low values 0.966 | locus YDR195W, strain ref2 0.989 | locus YDR297W, strain sur2, hits give low values 1 | locus YDR334W, strain swr1, hits give low values 1.01 | locus YDR335W, strain msn5, hits give low values 1.02 | locus YDR363W, strain ESC2, hits give low values 0.961 | locus YDR392W, strain spt3, hits give low values 0.934 | locus YEL003W, strain gim4, hits give low values 1 | locus YEL037C, strain rad23, hits give low values 1.01 | locus YEL061C, strain CIN8 (second series), hits give low values 1.01 | locus YER002W, strain NOP16, hits give low values 0.996 | locus YER015W, strain faa2, hits give low values 0.999 | locus YER016W, strain bim1, hits give low values 1.02 | locus YER111C, strain swi4, hits give low values 0.999 | locus YER155C, strain BEM2 (second series), hits give low values 1 | locus YFR010W, strain ubp6, hits give low values 1.01 | locus YGL167C, strain pmr1, hits give low values 1.01 | locus YGL173C, strain kem1, hits give low values 1 | locus YGL227W, strain vid30, hits give low values 1.01 | locus YGL240W, strain doc1, hits give low values 0.986 | locus YGL253W, strain hxk2, hits give low values 1.03 | locus YGR078C, strain PAC10, hits give low values 0.994 | locus YGR229C, strain SMI1, hits give low values 1.03 | locus YHR013C, strain ard1, hits give low values 0.997 | locus YHR027C, strain rpn1, hits give low values 1 | locus YHR030C, strain SLT2, hits give low values 0.98 | locus YHR079C, strain IRE1, hits give low values 0.96 | locus YHR142W, strain chs7, hits give low values 1.05 | locus YJL092W, strain hpr5, hits give low values 1.01 | locus YJL095W, strain BCK1 (second series), hits give low values 1 | locus YJL095W, strain BCK1, hits give low values 0.978 | locus YJL115W, strain asf1, hits give low values 1.01 | locus YJL129C, strain trk1, hits give low values 0.999 | locus YJL154C, strain vps35, hits give low values 1.01 | locus YJL164C, strain tpk1, hits give low values 1 | locus YJL166W, strain qcr8, hits give low values 1.02 | locus YJL187C, strain SWE1, hits give low values 1.02 | locus YJR066W, strain TOR1, hits give low values 0.924 | locus YJR075W, strain HOC1, hits give low values 1.05 | locus YKL160W, strain elf1, hits give low values 1 | locus YKR026C, strain gcn3, hits give low values 1.01 | locus YKR091W, strain srl3, hits give low values 1.01 | locus YLL001W, strain dnm1, hits give low values 0.996 | locus YLL026W, hits give low values 1 | locus YLL041C, strain sdh2, hits give low values 1.01 | locus YLR027C, strain aat2, hits give low values 0.993 | locus YLR113W, strain HOG1, hits give low values 1.01 | locus YLR221C, strain rsa3, hits give low values 0.991 | locus YLR258W, strain gsy2, hits give low values 1.01 | locus YLR262C, strain YPT6 (second series), hits give low values 1.02 | locus YLR320W, strain mms22, hits give low values 1.01 | locus YLR342W, strain FKS1, hits give low values 1.01 | locus YLR357W, strain rsc2, hits give low values 1 | locus YLR370C, strain arc18, hits give low values 1.01 | locus YLR384C, strain iki3, hits give low values 0.981 | locus YML120C, strain ndi1, hits give low values 1 | locus YMR058W, strain fet3, hits give low values 1.01 | locus YMR125W, strain sto1, hits give low values 1 | locus YMR129W, hits give low values 1.01 | locus YMR205C, strain PFK2, hits give low values 1.01 | locus YMR231W, strain pep5, hits give low values 0.998 | locus YMR307W, strain GAS1, hits give low values 1.03 | locus YNL071W, strain lat1, hits give low values 1.02 | locus YNL153C, strain GIM3, hits give low values 1.2 | locus YNL175C, strain NOP13, hits give low values 0.974 | locus YNL183C, strain NPR1, hits give low values 0.94 | locus YNL197C, strain WHI3, hits give low values 0.979 | locus YNL209W, strain ssb2, hits give low values 0.994 | locus YNL224C, strain SQS1, hits give low values 0.99 | locus YNL248C, strain rpa49, hits give low values 1.04 | locus YNL322C, strain KRE1 (second series), hits give low values 0.994 | locus YNR049C, strain mso1, hits give low values 0.999 | locus YOR001W, strain rrp6, hits give low values 0.979 | locus YOR070C, strain gyp1, hits give low values 0.991 | locus YOR080W, strain dia2, hits give low values 0.986 | locus YOR083W, strain WHI5 (second series), hits give low values 1.02 | locus YOR083W, strain WHI5, hits give low values 0.999 | locus YOR106W, strain vam3, hits give low values 0.99 | locus YOR231W, strain MKK1, hits give low values 0.966 | locus YOR265W, strain rbl2, hits give low values 1.01 | locus YOR270C, strain vph1, hits give low values 1 | locus YOR290C, strain snf2, hits give low values 0.98 | locus YPL051W, strain arl3, hits give low values 1 | locus YPL078C, strain atp4, hits give low values 1.01 | locus YPL106C, strain sse1, hits give low values 0.967 | locus YPL240C, strain hsp82, hits give low values 1.01 | locus YPL256C, strain CLN2, hits give low values 0.989
